The test system of the assay is Plasmodium falciparum NF54 gametocytes. Put plainly: viability index relative to DMSO control (fraction); higher = less gametocyte killing. Particulars: 12.5 µM, incubation time: 72 h. Summed up:
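Each stage (I–V) of P. falciparum NF54 gametocytes was incubated with compound at 12.5 µM in 384-well plates, in 40 µl of serum-containing medium at 0.50% gametocytemia and 1.25% hematocrit, for 72 hr at 37°C under low oxygen. After 5 µl of 5 µM MitoTracker Red CMXRos was added for 20 min, 5 µl from each well was moved into 40 µl of 500 nM dye in serum-free medium and imaged across three fields after 30 min. The viability index is the gametocyte particle count divided by the plate mean of the solvent-only wells.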

Where [1] appears, read: gametocyte stage: Stage I viability index.
The mark [2] stands for this setting: gametocyte stage: Stage II viability index.
Setting [3] is: gametocyte stage: Stage III viability index.
Setting [4] is: gametocyte stage: Stage IV viability index.
[5] abbreviates: gametocyte stage: Stage V viability index.

This passage reports viability index results from the supplement of paper PMC4723716.

As to `COc1ccc(CCNC(=O)c2cc(S(=O)(=O)N3CC(C)CC(C)C3)ccc2Sc2ccc(F)cc2)cc1OC` (stereo not given), the viability index came to 0.104 under setting [1]; 0.445 under setting [2]; 0.844 under setting [3]; 0.769 under setting [4]; 0.987 under setting [5].
The corresponding values for `Oc1c(C(Nc2ccccn2)c2cccc(Oc3ccccc3)c2)ccc2cccnc12` (stereo not given) are 1.06, 0.975, 1.04, 0.994 and 0.675.
In the same order, the values of `COc1ccc(CNC(=O)c2cc3c(=O)n4ccccc4nc3n(CCc3ccccc3)c2=N)cc1` are 0.254, 0.499, 0.826, 0.946 and 1.01.
In the same order, the values of `CN(C)c1ccc(C=Cc2nc(=O)c3ccccc3o2)cc1` are 0.611, 0.713, 0.82, 0.921 and 0.835.
As for `CC(C)c1ccc(CNCC(O)c2ccccc2)cc1` (stereo not given), the viability index under setting [1] was found to be 0.032; the viability index under setting [2] was 0.118; the viability index under setting [3] stood at 0.492; the viability index under setting [4] came to 0.568; the viability index under setting [5] was found to be 0.648.
The corresponding values for `Cc1ccccc1OCCSc1nc2ccc(NC(=O)c3cccs3)cc2s1` are 1.13, 0.918, 1.08, 0.927 and 1.27.
The corresponding values for `COC(=O)c1ccc(Cl)c2c1C1C=CCC1C(c1cccc3ccccc13)N2` (stereo not given) are 0.825, 0.795, 1.14, 0.962 and 0.883.
The corresponding values for `CCOC(=O)c1cnc2c(C)cc(C)cc2c1Nc1ccc(OC)c(OC)c1` are 1.09, 0.998, 1.19, 0.845 and 0.978.
`COc1ccc(Nc2nc(NCc3ccccc3)c3ccccc3n2)cc1`: the viability index under setting [1] is 0.0331; the viability index under setting [2] came to 0.107; the viability index under setting [3] stood at 0.562; the viability index under setting [4] was found to be 0.593; the viability index under setting [5] worked out at 0.286.
In the same order, the values of `N=c1n(CCN2CCCCC2)c2ccccc2n1CC(O)c1cccc(Br)c1` (stereo not given) are 0.0133, 0.056, 0.133, 0.267 and 0.341.
For `O=C(NC1CCN(Cc2ccccc2)CC1)c1cc2nc(-c3ccc(Cl)s3)cc(C(F)(F)F)n2n1`, the viability index came out at 0.0778 under setting [1]; 0.366 under setting [2]; 0.843 under setting [3]; 0.883 under setting [4]; 1.01 under setting [5].
The corresponding values for `CC(C)(C)CC(C)(C)NCC(O)COc1ccc(Cl)cc1Cl` (stereo not given) are 0.0309, 0.0309, 0.0665, 0.188 and 0.11.
`CCOc1ccccc1CNC(=O)C1c2ccccc2C(=O)N(CC(C)C)C1c1cccs1` (stereo not given) came in with a viability index under setting [1] of 0.579; a viability index under setting [2] of 0.549; a viability index under setting [3] of 0.795; a viability index under setting [4] of 0.793; a viability index under setting [5] of 1.08.
In the same order, the values of `COc1cccc(NC(=O)Cn2c(C)c(C#N)c3ccccc32)c1` are 0.0586, 0.129, 0.252, 0.605 and 0.363.
The corresponding values for `CCOC(=O)c1c(C)n(-c2ccccc2)c2ccc(OC(=O)c3cc(OC)c(OC)c(OC)c3)cc12` are 1.05, 0.724, 0.947, 0.987 and 1.05.
In the same order, the values of `CC(C)OCc1cc(CN2CCN(c3cccc(Cl)c3)CC2)c(O)c2ncccc12` are 0.00331, 0.0328, 0.0297, 0.0243 and 0.011.
On to `CN1C=C(c2ccc3ccccc3n2)C(c2c[nH]c3ccccc23)c2ccccc21` (stereo not given), for which the viability index reads like this: under setting [1], 0.178; under setting [2], 0.0874; under setting [3], 0.273; under setting [4], 0.294; under setting [5], 0.351.
In the same order, the values of `CCN(CC)c1cc(C)c2cc(NC(=O)c3cccc(OC)c3)ccc2n1` are 0.154, 0.563, 0.864, 0.967 and 1.01.
The corresponding values for `CCC(c1ccccc1)c1nn2c(-c3cccs3)nnc2s1` (stereo not given) are 1.04, 0.992, 1.07, 0.875 and 0.725.
In the same order, the values of `CCOc1cc2c(cc1OCC)C(c1cc(Cl)ccc1O)NCC2` (stereo not given) are 0.0411, 0.0883, 0.488, 0.532 and 0.675.
As for `O=C(NC1CCCC1)c1ccc(N2CCC(NCc3cccc(C(F)(F)F)c3)CC2)cc1`, the viability index under setting [1] was determined as 0.243; the viability index under setting [2] amounted to 0.573; the viability index under setting [3] worked out at 0.76; the viability index under setting [4] was 0.76; the viability index under setting [5] amounted to 0.604.
On to `CCC(O)c1ccc(Br)cc1NC(=O)c1cccc(Cl)c1` (stereo not given), for which the viability index was found to be 0.0243 under setting [1]; 0.196 under setting [2]; 0.598 under setting [3]; 0.729 under setting [4]; 0.582 under setting [5].
The corresponding values for `Cc1cccc(-n2ncc3c(=O)[nH]c(-n4nc(C)cc4NC(=O)c4cc5ccccc5o4)nc32)c1` are 0.466, 0.473, 0.792, 0.9 and 0.791.
In the same order, the values of `CC1CCN(Cc2ccc(NC(=O)c3cc4ccc5cccnc5c4[nH]3)cc2)CC1` are 0.265, 0.505, 0.902, 0.954 and 0.769.
For the compound `COc1cccc(C2(C)Nc3ccccc3-c3nc4ccccc4n32)c1` (stereo not given), the viability index came to 0.113 under setting [1]; 0.0986 under setting [2]; 0.198 under setting [3]; 0.465 under setting [4]; 0.154 under setting [5].
In the same order, the values of `OC(CNCC1CCCO1)Cn1c2ccc(Cl)cc2c2cc(Cl)ccc21` (stereo not given) are 0.0685, 0.0647, 0.468, 0.65 and 0.56.
On to `Cc1ccc(Nc2nc(NCCO)c3ccccc3n2)cc1C`, for which the viability index turned out to be 0.0641 under setting [1]; 0.32 under setting [2]; 0.584 under setting [3]; 0.796 under setting [4]; 0.659 under setting [5].
The corresponding values for `OC1=C2C(=Nc3ccccc3SC2c2ccc(Br)cc2)c2ccccc21` (stereo not given) are 0.755, 0.751, 1.04, 0.801 and 0.857.
For `CCOc1ccc(Nc2c3ccccc3nc3ccccc23)cc1`, the viability index reads like this: under setting [1], 0.0245; under setting [2], 0.165; under setting [3], 0.444; under setting [4], 0.351; under setting [5], 0.584.
With `COc1cccc(Cn2c(Oc3ccccc3)nc3c2c(=O)n(C)c(=O)n3C)c1`, the viability index runs as follows: under setting [1], 0.892; under setting [2], 0.853; under setting [3], 0.993; under setting [4], 1.06; under setting [5], 1.16.
